Test results published in paper PMC4336329 (PLoS ONE, 2015).
Screen size: about 310,000 compounds; about 14,000 (4.5%) showed an effect of 50% or more. Effects have a minus sign here. The sample holds strong results, similar compounds and a random draw of the others, so the mix is not that of the screen.

These compounds were tested against human ether-à-go-go-related gene (hERG) potassium channel (human, UniProt Q12809) (assay: primary screen, population patch clamp on CHO cells stably expressing hERG; higher = less effect of the substance).
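Note: peak tail current of the secondary pulse compared with the same well before compound.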

Chain of human ether-à-go-go-related gene (hERG) potassium channel (Q12809 whole entry, looked up): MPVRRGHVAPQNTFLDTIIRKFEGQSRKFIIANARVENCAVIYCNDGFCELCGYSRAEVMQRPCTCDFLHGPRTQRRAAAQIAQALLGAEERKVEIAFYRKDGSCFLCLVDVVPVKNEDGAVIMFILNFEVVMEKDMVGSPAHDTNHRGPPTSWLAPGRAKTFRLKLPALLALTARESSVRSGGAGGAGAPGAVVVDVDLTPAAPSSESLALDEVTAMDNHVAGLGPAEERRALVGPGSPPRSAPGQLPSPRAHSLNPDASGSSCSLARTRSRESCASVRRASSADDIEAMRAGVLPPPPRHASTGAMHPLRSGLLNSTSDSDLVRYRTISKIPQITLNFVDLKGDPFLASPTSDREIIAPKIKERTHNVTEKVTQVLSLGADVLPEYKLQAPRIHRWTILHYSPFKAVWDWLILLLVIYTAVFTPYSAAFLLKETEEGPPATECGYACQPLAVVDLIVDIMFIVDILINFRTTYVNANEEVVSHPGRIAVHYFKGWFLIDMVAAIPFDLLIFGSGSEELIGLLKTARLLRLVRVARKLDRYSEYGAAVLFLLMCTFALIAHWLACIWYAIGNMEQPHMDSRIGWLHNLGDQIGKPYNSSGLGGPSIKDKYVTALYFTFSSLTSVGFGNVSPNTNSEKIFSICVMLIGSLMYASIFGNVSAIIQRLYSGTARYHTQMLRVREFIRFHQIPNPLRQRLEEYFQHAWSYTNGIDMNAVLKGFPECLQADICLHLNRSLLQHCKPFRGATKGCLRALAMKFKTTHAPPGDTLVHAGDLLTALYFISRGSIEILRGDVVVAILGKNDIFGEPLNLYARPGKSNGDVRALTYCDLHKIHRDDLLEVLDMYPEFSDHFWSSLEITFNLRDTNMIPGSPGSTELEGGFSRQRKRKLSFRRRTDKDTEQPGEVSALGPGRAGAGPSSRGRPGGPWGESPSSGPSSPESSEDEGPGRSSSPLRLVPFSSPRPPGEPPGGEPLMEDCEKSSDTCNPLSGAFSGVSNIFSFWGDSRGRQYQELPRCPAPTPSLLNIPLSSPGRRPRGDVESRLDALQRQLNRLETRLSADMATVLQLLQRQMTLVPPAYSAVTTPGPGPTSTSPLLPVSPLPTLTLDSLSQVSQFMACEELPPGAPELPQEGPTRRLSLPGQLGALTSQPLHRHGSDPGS

| SMILES | hERG current change (%, negative = inhibition) at 10uM |
| --- | --- |
| CCC(C)C(=O)Nc1ccc([N+](=O)[O-])cc1OC (centres unmarked) | 4.15% |
| COc1cccc(CCNC(=O)CCc2nnc(-c3ccc4c(c3)OCO4)o2)c1 | -7.05% |
| O=C(/C=C/c1ccc(Cl)cc1)Nc1ccccc1N1CCOCC1 | 2.84% |
| O=C(CCCN1C(=O)c2ccccc2C1=O)Nc1cccnc1 | -2.46% |
| COc1ccc2nc(NC(=O)C(NS(=O)(=O)c3cccc4nsnc34)C(C)C)sc2c1 (centres unmarked) | 10.4% |
| Cc1ccc(-c2csc(NC(=O)C[n+]3cc(-c4ccc(C)cc4)n4c3CCC4)n2)cc1.[Cl-] | -72.5% |
| O=C(NCCCN=C1NS(=O)(=O)c2ccccc21)c1ccco1 | -10% |
| Cc1nonc1OCCNc1ccc([N+](=O)[O-])c2cccnc12 | -18% |
| O=C(c1c(F)cccc1F)N1CCCC(c2nc(-c3ccc(F)cc3)no2)C1 (centres unmarked) | -6.69% |
| c1ccc(N2CCN(c3nnc(Cc4cccnc4)c4ccccc34)CC2)nc1 | -50.1% |
| CC(CCc1ccccc1)NCC(O)c1cccc([N+](=O)[O-])c1.Cl (centres unmarked) | -56.2% |
| O=c1[nH]c(SCc2cccc(Cl)c2)nc2[nH]ncc12 | 12.6% |
| COc1ccc(C(CC(=O)O)c2ccc3c(c2)OCO3)cc1 (centres unmarked) | 14.7% |
| Fc1ccc(NCc2nnc(SCc3nnc(-c4ccccc4)o3)n2CC2CCCO2)cc1 (centres unmarked) | -53.1% |
| CCCOC(=O)c1cccc(NC(=O)C(C)(C)C)c1 | 1.43% |
| CC(Sc1cnc2ccccc2n1)C(=O)O (centres unmarked) | 15.9% |
| COc1ccc(C)cc1N/C(N)=N/c1nc(C)cc(C)n1 | -74.4% |
| CCn1c2ccccc2c2nnc(SCCN3CCCCC3)nc21 | -39.1% |
| COc1ccccc1C1CC(c2ccc(Cl)cc2)Nc2ncnn21 (centres unmarked) | -44.8% |
| CC(=O)Nc1ccc(S(=O)(=O)N2c3ccccc3NC(=O)CC2C)c(Cl)c1 (centres unmarked) | 11.9% |
| COc1ccc(-c2cn(Cc3ccc([N+](=O)[O-])cc3)nn2)cc1 | -9.43% |
| C[C@@H](C(=O)Nc1ccc2ccccc2c1)[C@H]1C[C@]1(C)[C@H](NC(=O)c1cnccn1)c1ccccc1 | -4.43% |
| Cc1c(Nc2nc3ccccc3nc2NS(=O)(=O)c2cccs2)c(=O)n(-c2ccccc2)n1C | 1.13% |
| O=C(CSc1nc2ccccc2c(=O)n1CC1CCCO1)NCCc1ccccc1 (centres unmarked) | 7.48% |
| COc1ccc(-c2nn(CCC(=O)O)cc2/C=C/C(=O)O)cc1[N+](=O)[O-] | 5.53% |

| SMILES | hERG current change (%, negative = inhibition) at 10uM |
| --- | --- |
| Cc1cccc(Nc2ccc(NCc3ccccc3)nn2)c1 | -51.8% |
| COc1cccc(NC(=O)CSc2nc3ccccc3c(=O)n2CCCC(=O)NCC2CCCO2)c1 (centres unmarked) | -70.3% |
| COC(=O)CCCCC1SCC(NC(=O)OC)C1NC(=O)OC (centres unmarked) | 2.09% |
| COc1ccc(OCC(=O)Nc2ccccc2O)cc1 | -12.5% |
| COc1ccc(C(=O)OC2CCCCC2CN(C)C)cc1.Cl (centres unmarked) | 14.1% |
| CCn1nc(CC(=O)O)c2ccccc2c1=O | 22.9% |
| CCN(CC)CCNC1=NCCn2c1cc1cc(OC)ccc12.Cl | -66.6% |
| COc1ccc2nc(C)cc(N3CCN(c4ccccc4)CC3)c2c1 | -66.7% |
| Cc1ccc(S(=O)(=O)N2CCC(C(=O)OCC(=O)N3CCc4ccccc43)CC2)cc1 | -25.4% |
| CCn1cc(C(=O)NCCCN2CCCCCC2)c(=O)c2cc(S(=O)(=O)N3CCc4ccccc4C3)ccc21 | -77.7% |
| CC1CC(OCC(O)CN2CCCCC2C)CC(C)(C)C1.Cl (centres unmarked) | -25.8% |
| CCOC(=O)C1(CC2CCCCO2)CCN(C(=O)Nc2ccc3c(c2)OCO3)CC1 (centres unmarked) | 15.9% |
| CC1CCN(CCCNC(=O)c2ccc(CSCc3cccc(Cl)c3)o2)CC1 | -74.8% |
| C[C@H](NC(=O)[C@@H]1Cc2ccccc2CN1)C(=O)Nc1ccc2c(c1)OCCO2 | 3.18% |
| CCOC(=O)c1[nH]c2ccc(Br)cc2c1NC(=O)CCN1CCCC(C)(C)C1 | -75.7% |
| O=C(CN1CCCCCCC1)Nc1cc(Cl)cc(Cl)c1 | 1.75% |
| CC1=C(c2ccc(F)cc2)[N+](=O)C(C)(C)N1[O-] | 17.7% |
| Cc1nn(C)c(C)c1S(=O)(=O)N(CC(=O)NCc1ccco1)c1ccc(C(C)C)cc1 | 16.6% |
| Cc1ccc(SCc2ccc(C(=O)NCc3cccnc3)cc2)cc1 | 3.85% |
| Cc1ccc(N2CN(CCC3=CCCCC3)CNC2=S)cc1 | 18% |
| CN(C)CCOC(=O)c1ccc2c(c1)S(=O)(=O)c1ccccc1C2=O.Cl | -6.3% |
| C=CCn1c(O)c(C(C)=NCC2CCCO2)c(=O)[nH]c1=O (centres unmarked) | -6.3% |
| COc1ccc(/C=N/N=C/c2c[nH]c(=O)c(C#N)c2Nc2ccccc2)cc1 | 5.81% |
| O=C(N/C(=C\c1ccc([N+](=O)[O-])cc1)C(=O)N1CCCCC1)c1ccccc1Br | -59.4% |
| CC(C)(CNC(=O)COc1ccccc1Cc1ccccc1)N1CCOCC1 | -55.6% |
